The values that follow come from PubChem BioAssay (NCI).

The structures appear in SMILES notation. Compounds without any hit were thinned out: in the full panel of roughly 79,000, 15% have a hit. Calls of active or inactive are those of the source. Rule as the data show it: active = growth inhibition above about 70%; inactive = the rest.

The nature of assay [1]: NCI Yeast Anticancer Drug Screen. Data for the rad50 strain (AID 155).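 Also: 0% = growth of vehicle-only cultures of the same strain.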 The note with it: S. cerevisiae rad50 strain growth inhibition, stronger effect = higher value. The method in brief:
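Genetically altered yeast (DNA repair pathway); compound treatment; growth inhibition vs vehicle ctrl.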

Assay [2] can be described thus: NCI Yeast Anticancer Drug Screen. Data for the mec2-1 strain (AID 157). The following applies: S. cerevisiae mec2-1 strain, stronger effect = higher value. The method in brief: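 Vehicle-treated cultures served as reference for growth inhibition of compound-exposed mec2-1 yeast.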
A short description of assay [3]: NCI Yeast Anticancer Drug Screen. Data for the sgs1 mgt1 strain (AID 161).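 Also: 0% = growth of cultures given vehicle only.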 The note with it: S. cerevisiae sgs1 mgt1 strain, stronger effect = higher value. The method, boiled down:
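Test agents were incubated with a DNA-repair-mutant yeast strain. Growth was then read and compared against vehicle-treated controls.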

Assay [4] can be described thus: NCI Yeast Anticancer Drug Screen. Data for the cln2 rad14 strain (AID 165).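 Also: 0% = growth equal to vehicle treated cultures.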 The note with it: S. cerevisiae cln2 rad14 strain, stronger effect = higher value. The method in brief:
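Each compound was tested on cln2 rad14 yeast. Inhibition of growth was calculated against vehicle-exposed controls.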

The nature of assay [5]: NCI Yeast Anticancer Drug Screen. Data for the bub3 strain (AID 167). The following applies: S. cerevisiae bub3 mutant strain, stronger effect = higher value. The method, boiled down: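 Yeast carrying a defined mutation is treated with each compound, and growth is compared with that of vehicle-exposed cells to give inhibition.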
Assay [6] is described as follows: NCI Yeast Anticancer Drug Screen. Data for the mlh1 rad18 strain (AID 175). The note with it: S. cerevisiae mlh1 rad18 strain growth inhibition, stronger effect = higher value. The method, boiled down: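 Vehicle-treated cultures served as the reference for growth inhibition in a yeast strain carrying DNA damage repair alterations exposed to each compound.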
[7] abbreviates: at 5.0 µM (retest, dose inferred, filed as 0.5).
The mark [8] stands for this setting: at 50.0 µM (retest, dose inferred, filed as 5.0).

Turning to `CC/C=C/c1cc2c(cc1O)CCC1C2CC[C@@]2(C)C1CC[C@@H]2O` (stereo not given in full), the growth inhibition in assay [1] (setting [7]) is -16% (inactive); in assay [1] (setting [8]), 98% (active); in assay [1] (at 50.0 µM), 78% (active); in assay [2] (setting [7]), -15% (inactive); in assay [2] (setting [8]), 98% (active); in assay [2] (at 50.0 µM) it was 81.7% (active). Moreover, the growth inhibition is -23% (inactive) in assay [3] (setting [7]); 97% (active) in assay [3] (setting [8]); 88.6% (active) in assay [3] (at 50.0 µM); -24% (inactive) in assay [4] (setting [7]); 98% (active) in assay [4] (setting [8]); 88.7% (active) in assay [4] (at 50.0 µM). Moreover, the growth inhibition in assay [5] (setting [7]) is -23% (inactive); in assay [5] (setting [8]), 98% (active); in assay [5] (at 50.0 µM) it was 88.5% (active); in assay [6] (setting [7]) it was -16% (inactive); in assay [6] (setting [8]), 98% (active); in assay [6] (at 50.0 µM), 90.5% (active).
As to `CS(=N)(=O)CCC(N)C(=O)O` (stereo not given), the growth inhibition in assay [1] (setting [7]) was -162% (inactive); in assay [1] (setting [8]), -152% (inactive); in assay [1] (at 50.0 µM), 11.4% (inactive); in assay [2] (setting [7]) it was -50% (inactive); in assay [2] (setting [8]), -48% (inactive); in assay [2] (at 50.0 µM), 9.8% (inactive). The growth inhibition in assay [3] (setting [7]) was -65% (inactive); in assay [3] (setting [8]) it was -45% (inactive); in assay [3] (at 50.0 µM) it was -3.9% (inactive); in assay [4] (setting [7]), -69% (inactive); in assay [4] (setting [8]), -61% (inactive); in assay [4] (at 50.0 µM), 18.7% (inactive). Besides, the growth inhibition in assay [5] (setting [7]) is -73% (inactive); in assay [5] (setting [8]), -78% (inactive); in assay [5] (at 50.0 µM) it was 2.1% (inactive); in assay [6] (setting [7]), -153% (inactive); in assay [6] (setting [8]), -114% (inactive); in assay [6] (at 50.0 µM), 14.6% (inactive).
As for `O=C(c1ccccc1)c1c(CC(O)c2cccnc2)n(C(=O)c2ccccc2)c2ccccc12` (stereo not given), the growth inhibition in assay [1] (setting [7]) is 6% (inactive); in assay [1] (setting [8]), 96% (active); in assay [1] (at 50.0 µM), 91% (active); in assay [2] (setting [7]), 3% (inactive); in assay [2] (setting [8]) it was 96% (active); in assay [2] (at 50.0 µM), 89.2% (active). The growth inhibition is 13% (inactive) in assay [3] (setting [7]); 97% (active) in assay [3] (setting [8]); 90.7% (active) in assay [3] (at 50.0 µM); 19% (inactive) in assay [4] (setting [7]); 96% (active) in assay [4] (setting [8]); 56.5% (inactive) in assay [4] (at 50.0 µM). Further, the growth inhibition in assay [5] (setting [7]) was -5% (inactive); in assay [5] (setting [8]) it was 97% (active); in assay [5] (at 50.0 µM), 87.9% (active); in assay [6] (setting [7]), 2% (inactive); in assay [6] (setting [8]), 94% (active); in assay [6] (at 50.0 µM), 91% (active).
`Cc1cc(N(CCCl)CCCl)ccc1C1N(Cc2ccc(Cl)cc2Cl)CCCN1Cc1ccc(Cl)cc1Cl`: the growth inhibition in assay [1] (setting [7]) was 42% (inactive); in assay [1] (setting [8]) it was 85% (active); in assay [1] (at 50.0 µM), 40.5% (inactive); in assay [2] (setting [7]) it was -4% (inactive); in assay [2] (setting [8]) it was 65% (inactive); in assay [2] (at 50.0 µM), 18.2% (inactive). Further, the growth inhibition was 25% (inactive) in assay [3] (setting [7]); 91% (active) in assay [3] (setting [8]); 57.5% (inactive) in assay [3] (at 50.0 µM); 14% (inactive) in assay [4] (setting [7]); 60% (inactive) in assay [4] (setting [8]); 14.4% (inactive) in assay [4] (at 50.0 µM). The growth inhibition in assay [5] (setting [7]) is 22% (inactive); in assay [5] (setting [8]), 92% (active); in assay [5] (at 50.0 µM), 16.1% (inactive); in assay [6] (setting [7]), 18% (inactive); in assay [6] (setting [8]), 96% (active); in assay [6] (at 50.0 µM), 52.2% (inactive).
In the case of `CN1C2CCC1c1c([nH]c3ccccc13)C2` (stereo not given), the growth inhibition was -22% (inactive) in assay [1] (setting [7]); -23% (inactive) in assay [1] (setting [8]); 3.25% (inactive) in assay [1] (at 50.0 µM); -9% (inactive) in assay [2] (setting [7]); -3% (inactive) in assay [2] (setting [8]); 18.5% (inactive) in assay [2] (at 50.0 µM). For the same compound, the growth inhibition is -7% (inactive) in assay [3] (setting [7]); -10% (inactive) in assay [3] (setting [8]); 20.6% (inactive) in assay [3] (at 50.0 µM); -19% (inactive) in assay [4] (setting [7]); -3% (inactive) in assay [4] (setting [8]); 42% (inactive) in assay [4] (at 50.0 µM). Besides, the growth inhibition was -7% (inactive) in assay [5] (setting [7]); -1% (inactive) in assay [5] (setting [8]); 6.25% (inactive) in assay [5] (at 50.0 µM); -7% (inactive) in assay [6] (setting [7]); -12% (inactive) in assay [6] (setting [8]); 12.4% (inactive) in assay [6] (at 50.0 µM).
